For three compounds, outcome results are on record in PubChem BioAssay (NCATS).

Structures are written as SMILES. Inconclusive results are not listed. The source made the active and inactive calls. Calls follow the shape of the dose curve; as a rule, active = well fitted inhibition curve with a large enough effect; inconclusive = small, poorly fitted or top-dose-only effect; inactive = no such curve, though single readings can be large or run the other way.

A short description of this test: P-glycoprotein substrates identified in KB-3-1 adenocarcinoma cell line, qHTS therapeutic library screen (AID 1346986). Also: nearly all actives have a fitted effect of over 60% in size. Particulars: KB-3-1 parental cells viability, CellTiter-Glo, 72 h; at 44.5 µM (top of the series) unless noted. The method in brief:
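Resistance attributable to P-gp was assessed by comparing AC50 in KB-8-5-11 with parental KB-3-1 and by tariquidar reversal. Cells were exposed 72 h and viability read by CellTiter-Glo.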
For orientation: Quantitative high-throughput screening tests each substance at several concentrations.
`Nc1ccc(S(=O)(=O)Nc2nccs2)cc1`: the outcome was inactive.

`Cc1cc(C(C#N)c2ccc(Cl)cc2)c(Cl)cc1NC(=O)c1cc(I)cc(I)c1O` (stereo not drawn): the outcome was inactive.

On to `COc1ccc2[nH]c(S(=O)Cc3ncc(C)c(OC)c3C)nc2n1` (stereo not drawn), for which the result was inactive.
